# Experimental data as given in the OligoGym collection.
# Target: SLC30A1
# Experiment: pooled miR-30 sensor sort-seq; sequence = guide strand
# Conditions: shRNA
# Note: reference of the scale not given here.
row,Sequence,sensor-assay potency score (higher = more potent)
1,TAGTGTCCCACAACATTGCTTC,0.199
2,TTTGTTTAGGAACAGTTTGTAG,-1.09
3,TTCACTTGTACTTCCACTGTAT,0.732
4,TTAAGTAATGGATAGGTTGTGT,-0.332
5,TTTTCAGCTTTAGTCCTCCTGG,-0.574
6,TACACTAGCAAATTCAGGCTGA,0.702
7,TAATCTCTATCACAACAGCAGG,-1.43
8,TTGATTTAGAGCCTACACTAGC,-0.669
9,TAGATTGTTACTAAGTTCTAAA,-0.976
10,TTCTTCTCTAGATTGTTACTAA,-0.537
11,TTTACTACTACAATCACTGAAC,-0.0512
12,TTAATCTCTATCACAACAGCAG,0.193

# Target: SLC34A1
# Experiment: as above
# Conditions: shRNA
row,Sequence,sensor-assay potency score (higher = more potent)
1,TCTCAATGCTGATCACACCAAG,-0.785
2,TTGAGCATCTTGACTAGGAGGA,0.961
3,TCCGTATTGATGACCTTCTGGA,-0.714
4,TTGATGAGCACCACGAAGGCCA,-0.0356
